# Results from PubChem BioAssay AID488899 (Broad Institute, 2010).
# Among all 330,000 compounds or so, about 2,800 (0.85%) were called active. This is one part of a sample in which actives are shown more often than they occur.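 How the source made its calls: active means mean inhibition across replicates of 60% or more, whatever share of single replicates reaches that level; inconclusive means some that reach 60%, reason not given; inactive means mean inhibition across replicates below 60%.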
# Assay: MITF transcriptional activity suppression – cell-based, SK-MEL-5, single point, luciferase, primary screen (AID 488899)
# Conditions: SK-MEL-5 TRPM1 promoter luciferase, 24 h; at 12.5 µM; active compounds read high
row,SMILES,inhibition
1,COc1ccc(Cc2n[nH]c(=S)n2NC(=O)Nc2ccc(C)cc2)cc1,-46.7% (inactive)
2,N=C1C(c2nc3ccccc3s2)=C(O)CN1NC(=O)c1ccc([N+](=O)[O-])cc1,14.1% (inactive)
3,O=C(N/N=C/c1ccccn1)C12CC3CC(CC(C3)C1)C2,0.297% (inactive)
4,N#CC1(Nc2ccc(-c3ccc(Cl)cc3)cc2)CCCC1,-58.9% (inactive)
5,O=C(/C=C/c1ccc([N+](=O)[O-])o1)NNC(=O)c1ccc(F)cc1,80.8% (active)
6,C=CCc1cccc2cc(C(=O)NC3CCCC3)c(=O)oc12,-16% (inactive)
7,O=C(Nc1ccccc1)C1CCN(C(=O)c2ccc(Br)cc2)CC1,-9.91% (inactive)
8,CN(CCc1ccccn1)C(=O)CCC1CCCN(Cc2ccccc2OC(F)F)C1 (stereo not given),-12.8% (inactive)
9,O=C1NC(c2ccc(-c3ccccc3[N+](=O)[O-])o2)C(C(=O)c2ccc(Cl)cc2)C(O)(C(F)(F)F)N1 (stereo not given),12.2% (inactive)
10,CC1CCN(Cc2nc3c(c(=O)n(C)c(=O)n3C)n2CCc2ccccc2)CC1,-2.78% (inactive)
11,Cc1csc(NC(=O)CSc2nnc(-c3cccnc3)o2)n1,-14.8% (inactive)
12,COc1ccc(NC(=O)COC(=O)c2ccncc2)c(OC)c1,-6.34% (inactive)
13,CC(C)C(C(=O)NC1CCCCC1)N(CC1CCCO1)C(=O)CNS(=O)(=O)c1ccc(F)cc1 (stereo not given),10.3% (inactive)
14,Cn1c(=O)n(C)c2cc(S(=O)(=O)N3CCCc4ccccc43)ccc21,0.873% (inactive)
15,CCCCCN(C(=O)NC(=O)Nc1ccccc1C)S(C)(=O)=O,4.88% (inactive)
16,Cc1cc(=O)[nH]c2nnnn12,-4.79% (inactive)
17,Cc1cccc(C=CC(=O)c2ccc(Cl)cc2)c1,-37.5% (inactive)
18,COc1ccc(S(=O)(=O)N2CCOCC2)cc1NC(=O)c1ccc(OCC(C)C)c(OC)c1,-3.59% (inactive)
19,Cc1ccccc1-n1nc(C)c2c1N=C1C(Cl)=CC(Cl)=CN1C2c1ccc(C(=O)O)cc1 (stereo not given),5.65% (inactive)
20,Cc1ccc(-n2nc(N)c3c(=O)oc(N(C)C)nc32)cc1,-8.9% (inactive)
21,O=C(Oc1ccc(-c2nc(-c3ccccn3)no2)cc1)c1ccccc1,36.6% (inactive)
22,COc1ccc(CN2CCNC(=O)C2CC(=O)NCc2cn[nH]c2-c2ccccc2)c(F)c1 (stereo not given),-6.25% (inactive)
23,COc1ccc(S(=O)(=O)/N=C2\C=C(NS(=O)(=O)c3ccccc3)C(=O)c3ccccc32)cc1,12.7% (inactive)

row,SMILES,inhibition
1,O=C(CCc1ccccc1Cl)Nc1ccc(S(=O)(=O)Nc2nccs2)cc1,12.4% (inactive)
2,O=C(Nc1nc2ccc([N+](=O)[O-])cc2s1)c1ccc(S(=O)(=O)N2CCCc3ccccc32)cc1,75.6% (active)
3,Cc1nc(-c2nnc(SCC(=O)Nc3cc(C(F)(F)F)cc(C(F)(F)F)c3)n2C)cs1,6.42% (inactive)
4,COc1cccc2sc(N(CCCN(C)C)C(=O)C(c3ccccc3)c3ccccc3)nc12,71.9% (active)
5,CCOc1ccc(NC(=S)N2CCC(N(C)CC3CCCO3)CC2)cc1 (stereo not given),-2.52% (inactive)
6,O=C(NC1=CC(=O)c2ccccc2C1=O)c1ccccc1,94.4% (active)
7,CC(C)(C)n1nc(Cc2cccc3ccccc23)c(C#N)c1N,4.42% (inactive)
8,O=C(O[C@@H]1[C@H](Cc2ccccc2)NS(=O)(=O)[C@H]2C[C@@H]3C=C[C@]12O3)c1ccccc1Br,-5.01% (inactive)
9,CC1CCCN(CC(O)COCc2ccccc2)C1 (stereo not given),-13.7% (inactive)
10,O=C(c1ccc2c(c1)N(Cc1ccc(F)cc1)C(=O)c1ccccc1S2(=O)=O)N1CCN(c2ccccn2)CC1,7.75% (inactive)
11,COc1cc2c(cc1OC)C(C(C)C)=NC(C)(C)C2,2.2% (inactive)
12,CC(C)(C)c1cc(C(=O)N/N=C/c2ccc([N+](=O)[O-])s2)n[nH]1,85.1% (active)
13,Cc1ccc(CN2CC(C(=O)N3CCN(S(=O)(=O)c4ccccc4)CC3)CC2=O)cc1 (stereo not given),-1.06% (inactive)
14,CC(C)(C)NC(=O)COc1ccc(CNc2ccc3[nH]c(=O)[nH]c3c2)cc1,0.891% (inactive)
15,CCOc1cccc2c1OC1(CCCCC1)N1N=C(c3cccnc3)CC21 (stereo not given),-62.4% (inactive)
16,CC1(C)C(=O)C2(CCCCC2)C(=O)OC1c1cccs1 (stereo not given),4.16% (inactive)
17,CCC1=C(OC(=O)N(CC)CC)N2C(=O)OC(=NCCc3c[nH]c4ccccc34)[C@]2(C)[C@H]2C1=CC[C@H]1C(=O)N(CC)C(=O)[C@H]12,1.76% (inactive)
18,CC1=C(C(=O)OCc2ccccc2)C(c2ccc(C(F)(F)F)cc2)NC(=O)N1CCCCCC(=O)O (stereo not given),-6.33% (inactive)
19,CN(C)c1ccc(CSc2ccccc2)cc1,-111% (inactive)
20,COC(=O)c1ccc(NCc2cc(O)ccc2O)cc1,-5.57% (inactive)
21,CCN(CC)CCCN=Cc1c(O)n(-c2ccc(C)cc2)c(=O)c2ccccc12,-6.61% (inactive)
22,COCCN(Cc1cc2cc3c(cc2nc1Cl)OCO3)C(=O)c1cccc(C)c1,10% (inactive)
23,COc1ccc(C2NC(=O)C(=O)/C2=C(\O)c2ccc(Cl)cc2)cc1OC (stereo not given),-6.72% (inactive)

row,SMILES,inhibition
1,CCn1nnc2cc(C(=O)Nc3ccc(C(=O)OC(C)C)cc3)ccc21,21.6% (inactive)
2,Cc1ccc(S(=O)(=O)C2C(=O)NC3(C)CC2c2ccccc2O3)cc1 (stereo not given),4.13% (inactive)
3,CC(=O)c1cccc(NC(=O)C2CCN(C(=O)c3ccccc3Cl)CC2)c1,28.4% (inactive)
4,N#CC1=C(N)Oc2cc(N)ccc2C1c1ccccc1 (stereo not given),23.5% (inactive)
5,CC(C)c1cc(C(=O)N/N=C/C(Br)=C/c2ccccc2)n[nH]1,11.7% (inactive)
6,NS(=O)(=O)c1ccc(CNC(=O)c2ccc(Cl)cc2[N+](=O)[O-])cc1,10.6% (inactive)
7,Cc1nnc(NC(=O)c2ccc3nccnc3c2)s1,-45.1% (inactive)
8,Clc1ccc2nc(-c3ccccc3)nc(C(Cl)Cl)c2c1,90.9% (active)
9,Cc1cccc(-c2nc3ccc(C(=O)NCCN4CCN(C)CC4)cc3nc2-c2cccc(C)c2)c1,69.1% (active)
10,COc1ccc(OC)c(Cc2cnc3nc(N)nc(N)c3c2C)c1,8.03% (inactive)
11,O=C(NCCc1ccccc1)c1cccc(NC(=O)c2ccccc2)c1,-26.7% (inactive)
12,COCCSc1nnc(NC(=O)CCS(=O)(=O)Cc2ccccc2)s1,-6.5% (inactive)
13,CCOC(=O)C(CO)NC(=O)C1(NC(C)=O)CCCC1 (stereo not given),-14.8% (inactive)
14,COc1ccccc1NC(=O)N(O)C1(C#N)CCCCC1,-7.2% (inactive)
15,COc1ccc2sc(N(CCCN(C)C)C(=O)c3ccc(S(=O)(=O)N(C)C4CCCCC4)cc3)nc2c1,55.2% (inactive)
16,COc1ccc(CCN2CC(C(=O)OCC(=O)NCc3ccccc3Cl)CC2=O)cc1OC (stereo not given),-2.95% (inactive)
17,OC(COc1ccc(Br)cc1)CN1CCCC1 (stereo not given),-0.089% (inactive)
18,COc1ccc(C(=O)Nc2ccccc2C(=O)N/N=C/c2ccc(O)c(OC)c2)cc1,73.3% (active)
19,CC1CCCN(C(=O)CN2C(=O)c3ccccc3S2(=O)=O)C1 (stereo not given),11.4% (inactive)
20,Cc1ccc(S(=O)(=O)N(CC(=O)Nc2cccc([N+](=O)[O-])c2)Cc2ccc(Cl)cc2)cc1,15.8% (inactive)
21,C#CCOCCOCCOCCNc1nc(N2CCN(C(=O)CCCCCCCCCCNC(=O)[C@H]([C@@H](C)CC)n3cc(CCCCN=C(N)N)nn3)CC2)nc(N2CCN(C(=O)CCCCCCCCCCNC(=O)[C@H](CO)n3cc(CCCSC)nn3)CC2)n1,72.9% (active)
22,COc1ccc([N+](=O)[O-])cc1N(CC(O)Cn1nnc2ccccc21)S(=O)(=O)c1ccc(C)cc1 (stereo not given),-0.297% (inactive)
23,COc1ccc(C(=O)Nc2cccc(NC(=O)c3ccc(OC)cc3OC)n2)c(OC)c1,-13.3% (inactive)

row,SMILES,inhibition
1,COc1ccccc1NC(=O)CCC(=O)N1CC(C)Oc2ccc(C)cc21 (stereo not given),-0.622% (inactive)
2,CC(=O)c1ccc(S(=O)(=O)N2CCN(C(=O)/C=C/c3ccc4ccccc4n3)CC2)cc1,72.5% (active)
3,CC(C)=CCc1ccc(O)c(=O)cc1C(C)C,71.6% (active)
4,CCN1CCC(O)(/C=C/c2ccc(C)cc2)C(C(=O)/C=C/c2ccc(C)cc2)C1 (stereo not given),77.1% (active)
5,O=C(O)c1ccc(S(=O)(=O)c2ccccc2)s1,11.8% (inactive)
6,C=CCn1c(=S)[nH]c2scc(-c3ccco3)c2c1=O,1.55% (inactive)
7,Nc1ccc2[nH]c(=S)sc2c1,-7.16% (inactive)
8,CCC1([N+](=O)[O-])COC(c2ccc(C(C)C)cc2)OC1 (stereo not given),-55.6% (inactive)
9,CC(=O)N(C1=C(Cl)C(=O)c2ccccc2C1=O)c1ccc(C(=O)O)cc1,11.6% (inactive)
10,O=C(CCl)Nc1ccc(Sc2ccc(NC(=O)CCl)cc2)cc1,88.6% (active)
11,COC(=O)Cn1nc(-c2ccccc2)c2cc(Cl)ccc21,-4.99% (inactive)
12,CNC[C@H](CC1CCCCC1)NC[C@H](NCCC1CCCC1)[C@H](C)O,78.2% (active)
13,O=C(NNC(=O)c1ccc2ccccc2c1)c1ccc(Cl)cc1,10.1% (inactive)
14,CCCN(CCC)S(=O)(=O)c1ccc(C(=O)NNC(=O)c2cc(OC)c(OC)c(OC)c2)cc1,4.09% (inactive)
15,CSc1ncc(Sc2ccccc2)c(C(=O)O)n1,5.79% (inactive)
16,O=C(NCCc1ccc(C(F)(F)F)cc1)c1ccc2c(c1)OCO2,-3.11% (inactive)
17,O=C(CCCCCCCC(=O)N1CCCCC1)N1CCCCC1,0.359% (inactive)
18,CCN(CC(=O)NCCCN1CCOCC1)S(=O)(=O)c1cc(Cl)ccc1Cl,12.6% (inactive)
19,COc1ccccc1N1CCN(/N=C\C(Br)=C\c2ccccc2)CC1,-56.4% (inactive)
20,CN(C)S(=O)(=O)Oc1ccccc1C(=O)Nc1ccccc1Cl,-7.26% (inactive)
21,Cc1ccc(S(=O)(=O)N2CCN(C(=O)c3cc(S(=O)(=O)N4CCOCC4)ccc3F)CC2)cc1,3.63% (inactive)
